Laboratory results taken from PubChem BioAssay AID1159580 (chemical genetic matrix, 2015).
“And” between values parts separate entries of the source, which are not always exact repeats. Equal values may be shown once. About 2,000 (36%) of roughly 5,500 compounds were called active. Roughly 18% stayed inconclusive and do not appear here. No stated cut-off is given here; in the data, active means normalized growth mostly below about 0.91 (no sharp cut-off); inconclusive means no clear call, values can overlap the other calls; inactive means mostly above about 0.92. Some of the results follow. Where a structure was tested more than once in an assay, its records may differ in their call.

Test: chemical genetic growth profiling, strain panel (AID 1159580);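 further: tested at 20 µM; growth read once vehicle control cultures reached saturation at 30 °C; 1 = growth at the plate median or of vehicle wells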
Conditions: S. cerevisiae deletion strains, growth OD

Measured: normalized growth

O=C(O)c1ccccc1Nc1cccc(C(F)(F)F)c1
active: locus YAL013W, strain DEP1, stronger effect = lower value 0.857 | locus YAL021C, strain ccr4, stronger effect = lower value 0.847 | locus YAL026C, strain drs2, stronger effect = lower value 0.837 | locus YAL030W, strain snc1, stronger effect = lower value 0.817 | locus YBL061C, strain skt5, stronger effect = lower value 0.845 | locus YBR009C, strain hhf1, stronger effect = lower value 0.848 | locus YBR021W, strain FUR4, stronger effect = lower value 0.764 | locus YBR171W, strain sec66, stronger effect = lower value 0.69 | locus YBR231C, strain swc5, stronger effect = lower value 0.827 | locus YBR279W, strain paf1, stronger effect = lower value 0.859 | locus YCL011C, strain gbp2, stronger effect = lower value 0.86 | locus YCL016C, strain dcc1, stronger effect = lower value 0.87 | locus YCL069W, strain vba3, stronger effect = lower value 0.834 | locus YCR088W, strain abp1, stronger effect = lower value 0.793 | locus YDL005C, strain med2, stronger effect = lower value 0.882 | locus YDL035C, strain GPR1, stronger effect = lower value 0.844 | locus YDL040C, strain nat1, stronger effect = lower value 0.852 | locus YDL074C, strain BRE1, stronger effect = lower value 0.768 | locus YDR001C, strain nth1, stronger effect = lower value 0.805 | locus YDR069C, strain doa4, stronger effect = lower value 0.896 | locus YDR137W, strain rgp1, stronger effect = lower value 0.623 | locus YDR159W, strain sac3, stronger effect = lower value 0.661 | locus YDR297W, strain sur2, stronger effect = lower value 0.849 | locus YDR334W, strain swr1, stronger effect = lower value 0.788 | locus YDR335W, strain msn5, stronger effect = lower value 0.849 | locus YDR392W, strain spt3, stronger effect = lower value 0.721 | locus YDR502C, strain sam2, stronger effect = lower value 0.915 | locus YEL003W, strain gim4, stronger effect = lower value 0.842 | locus YEL037C, strain rad23, stronger effect = lower value 0.831 | locus YEL061C, strain CIN8 (second series), stronger effect = lower value 0.815 | locus YER015W, strain faa2, stronger effect = lower value 0.869 | locus YER016W, strain bim1, stronger effect = lower value 0.837 | locus YER111C, strain swi4, stronger effect = lower value 0.829 | locus YER155C, strain BEM2 (second series), stronger effect = lower value 0.763 | locus YER155C, strain BEM2, stronger effect = lower value 0.914 | locus YER167W, strain BCK2, stronger effect = lower value 0.833 | locus YFR010W, strain ubp6, stronger effect = lower value 0.858 | locus YGL167C, strain pmr1, stronger effect = lower value 0.751 | locus YGL173C, strain kem1, stronger effect = lower value 0.843 | locus YGL227W, strain vid30, stronger effect = lower value 0.812 | locus YGL240W, strain doc1, stronger effect = lower value 0.853 | locus YGL253W, strain hxk2, stronger effect = lower value 0.811 | locus YGR229C, strain SMI1, stronger effect = lower value 0.727 | locus YGR252W, strain gcn5, stronger effect = lower value 0.645 | locus YHR027C, strain rpn1, stronger effect = lower value 0.862 | locus YHR079C, strain IRE1, stronger effect = lower value 0.126 | locus YHR129C, strain ARP1, stronger effect = lower value 0.918 | locus YHR142W, strain chs7, stronger effect = lower value 0.775 | locus YIL066C, strain RNR3, stronger effect = lower value 0.824 | locus YJL092W, strain hpr5, stronger effect = lower value 0.801 | locus YJL095W, strain BCK1 (second series), stronger effect = lower value 0.848 | locus YJL115W, strain asf1, stronger effect = lower value 0.843 | locus YJL129C, strain trk1, stronger effect = lower value 0.565 | locus YJL154C, strain vps35, stronger effect = lower value 0.792 | locus YJL164C, strain tpk1, stronger effect = lower value 0.873 | locus YJL166W, strain qcr8, stronger effect = lower value 0.853 | locus YJL187C, strain SWE1, stronger effect = lower value 0.833
0.134 (active) and 0.985 (inactive): locus YHR030C, strain SLT2, stronger effect = lower value
inactive: locus YBR023C, strain chs3, stronger effect = lower value 0.924 | locus YBR229C, strain ROT2, stronger effect = lower value 0.983 | locus YCL029C, strain bik1, stronger effect = lower value 0.999 | locus YDL101C, strain DUN1, stronger effect = lower value 0.972 | locus YDL185W, strain tfp1, stronger effect = lower value 0.979 | locus YDL192W, strain arf1, stronger effect = lower value 0.974 | locus YDR101C, strain arx1, stronger effect = lower value 0.984 | locus YDR150W, strain NUM1, stronger effect = lower value 0.996 | locus YDR162C, strain NBP2, stronger effect = lower value 0.852 | locus YDR195W, strain ref2 0.998 | locus YDR318W, strain mcm21, stronger effect = lower value 0.959 | locus YDR388W, stronger effect = lower value 0.975 | locus YEL061C, strain CIN8, stronger effect = lower value 0.952 | locus YER110C, stronger effect = lower value 1.01 | locus YGL078C, strain dbp3, stronger effect = lower value 0.979 | locus YGL086W, strain mad1, stronger effect = lower value 0.96 | locus YGL248W, strain PDE1, stronger effect = lower value 0.92 | locus YGR135W, strain pre9, stronger effect = lower value 0.895 | locus YHR013C, strain ard1, stronger effect = lower value 0.988 | locus YHR079C, strain IRE1 (second series), stronger effect = lower value 0.988 | locus YHR094C, strain hxt1, stronger effect = lower value 1 | locus YHR200W, strain rpn10, stronger effect = lower value 0.95 | locus YIL073C, strain SPO22, stronger effect = lower value 0.858 | locus YIL125W, strain kgd1, stronger effect = lower value 0.981 | locus YIR030C, strain dcg1, stronger effect = lower value 0.965 | locus YJL134W, strain LCB3, stronger effect = lower value 0.994 | locus YJL168C, strain set2, stronger effect = lower value 0.99 | locus YJL187C, strain SWE1 (second series), stronger effect = lower value 0.941
0.119 (active) and 0.83 (inactive): locus YJL095W, strain BCK1, stronger effect = lower value
